This is an account of results in PubChem BioAssay AID1851 (National Center for Advancing Translational Sciences (NCATS), 2009).

SMILES strings stand for the structures. Hit rate of the full screen: of about 16,000 compounds, about 5,100 (32%) were called active. Inconclusive results (about 25%) are left out. Calls come from the whole dose curve; as a rule, active = well fitted curve in the direction sought with a large enough effect; inconclusive = small, poorly fitted or top-dose-only effect, or effect the other way; inactive = no such curve, though single readings can be large or run the other way. The list shows a part of the results.
% is set by controls: 0 for no effect and ±100 for the full control effect.

In this test the target is Cytochrome P450 3A4 (Homo sapiens) (UniProt P08684). Kind of test: Cytochrome panel assay with activity outcomes. To be noted: recombinant CYP, pro-luciferin dealkylation, luminescence, p450-cyp3a4; series mostly up to 57.1 µM.
Chain of Cytochrome P450 3A4 (Homo sapiens) (P08684 whole entry, looked up): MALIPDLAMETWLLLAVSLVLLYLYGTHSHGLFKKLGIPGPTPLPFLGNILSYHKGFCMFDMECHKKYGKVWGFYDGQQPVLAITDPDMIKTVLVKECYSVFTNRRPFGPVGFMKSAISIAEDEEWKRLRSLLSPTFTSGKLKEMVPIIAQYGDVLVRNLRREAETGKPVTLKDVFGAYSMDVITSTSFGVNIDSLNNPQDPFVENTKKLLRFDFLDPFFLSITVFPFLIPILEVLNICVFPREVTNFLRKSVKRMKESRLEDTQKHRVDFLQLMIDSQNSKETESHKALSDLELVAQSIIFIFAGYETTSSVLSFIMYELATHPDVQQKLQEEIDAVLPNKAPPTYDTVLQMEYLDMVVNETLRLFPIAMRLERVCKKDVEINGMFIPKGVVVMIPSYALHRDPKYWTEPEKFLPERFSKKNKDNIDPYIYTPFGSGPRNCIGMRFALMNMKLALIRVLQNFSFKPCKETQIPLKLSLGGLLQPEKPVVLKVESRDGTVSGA
As for `O=[N+]([O-])c1ccc(C2CCCC/C2=N\OCc2cccc(F)c2)c([N+](=O)[O-])c1` (configuration not stated), the AC50 was 14.1 µM (active).
As for `Cc1cc(OCCn2cc(/C(N)=N/O)c3ccccc32)ccc1Cl`, the AC50 is 11.2 µM (active).
Same read-out and setting: to `CC(Oc1ccc(Cl)cc1)C(=O)/C=C/N(C)C` (configuration not stated) belongs “inactive”.
For `COCC(=O)N1CCC2(CC1)CN(Cc1ccc(C#N)cc1)C2`, the AC50 result was “inactive”.
`Cc1cc(NC(=O)CN2C(=O)NC(C)(c3ccc(OC(F)F)cc3)C2=O)no1` (configuration not stated): the AC50 entry was “inactive”.
Still for that read-out and setting: in the case of `Cc1ncc([N+](=O)[O-])n1CCOC(=O)NC(NCc1ccccc1)C(Cl)(Cl)Cl` (configuration not stated) it was 15.8 µM (active).
As to `N#Cc1cccc(-c2cncnc2-n2ccnc2)c1`, the half-maximal activity concentration (AC50) was 2.51 µM (active).
On to `CCOC(=O)Cn1c(=O)oc2cc(S(=O)(=O)NCCc3ccc(OCC)c(OCC)c3)ccc21`, for which the AC50 was 12.6 µM (active).
Regarding `O=C(O)[C@H](Cc1cc(I)c(O)c(I)c1)C1CCCCC1`, the activity, negative = inhibition is -12.6% [at 11.4 µM] (inactive).
`CC1(C)N=C(N)N=C(N)N1c1cccc(OCc2cccc([N+](=O)[O-])c2)c1`: the activity, negative = inhibition was -3.23% [at 11.4 µM] (inactive).
As for `O=C(CSc1nccn1-c1ccccc1)c1ccc(Cl)cc1`, the half-maximal activity concentration (AC50) was 10 µM (active).
On to `O=C(N/N=C/c1cccc([N+](=O)[O-])c1)c1cc2c(ccc3ccccc32)o1`, for which the activity, negative = inhibition was -7.91% [at 2.29 µM] (inactive).
On to `COc1ccc(CNc2ncnc3ccc(-c4ccccc4OC)cc23)c(OC)c1`, for which the concentration at half-maximal activity (AC50) is 2 µM (active).
On the same count and under the same terms, in the case of `Cc1cnc(CNc2ncnc3ccc(-c4cccc(NS(C)(=O)=O)c4)cc23)cn1` it was 12.6 µM (active); in that of `COc1ccc2[nH]cc(CCNc3ncnc4ccc(-c5ccccc5C#N)cc34)c2c1`, 2 µM (active).
On to `CC(=C/c1ccccc1)/C=N/n1cnnc1`, for which the AC50 was 12.6 µM (active).
With `CCCc1ccc(Oc2cc(C)nc(N3CCOCC3)n2)cc1`, the activity, negative = inhibition is 28.4% [at 0.457 µM] (inactive).
Take `CCOc1cc(/C=C2\N=C(C)OC2=O)cc(Br)c1OCC(=O)OC`: the half-maximal activity concentration (AC50) is 10 µM (active).
As to `CSCC[C@@H]1NC(=O)C/C=C\[C@@H](C)COC(=O)[C@H](C)COC1=O`, the activity, negative = inhibition is -24% [at 11.4 µM] (inactive).
For `CCCCc1ccc2nc(NC(=O)OC)[nH]c2c1`, the AC50 result was “inactive”.
On the same count and under the same terms, to `COC(=O)Nc1nc2ccc(SC(C)C)cc2[nH]1` belongs “inactive”; to `COc1cc(C(=O)Nc2nc3ccc4nc(C)sc4c3s2)cc(OC)c1OC`, “inactive”.
Take `CS(=O)(=O)c1ccc(/C=N\NC(N)=S)cc1`: the activity, negative = inhibition is -4.4% [at 11.4 µM] (inactive).
In the case of `Cc1cccc([C@@H]2CN(C)CCc3c2cc(O)c(O)c3Cl)c1`, the AC50 result was “inactive”.
`Cc1ccc(S(=O)(=O)N2CCN(C(=O)c3ccccc3)C2C(C)C)cc1` (configuration not stated): the AC50 is 2 µM (active).
In the case of `CCn1c(=O)cc(SCC(=O)N2CCN(C(=O)c3ccco3)CC2)c2ccccc21`, the concentration at half-maximal activity (AC50) was 7.08 µM (active).
Consider `CN(C)c1ccc(-c2cncnc2-n2ccnc2)cc1`, for which the AC50 was 2.51 µM (active).

Broadly, the AC50 is the concentration giving half of the maximal activity seen.
